Inconclusive results are not listed. Active and inactive are the calls of the source. The calls were made as follows, unless noted: active = hit-call score of the fitted dose curve at least 0.9, where 1 is the maximum; inactive = score below 0.9.
Columns and labels:
[1] = ACEA_ER_80hr: ACEA Biosciences xCELLigence Real-Time Cell Analysis on Estrogen Receptor Agonism for Proliferation (AID 2282667; active = hit-call score of the fitted dose curve at least 0.9, where 1 is the maximum); conditions: T47D proliferation, impedance (xCELLigence), 80 h
In short: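 Real-time electrical impedance tracked growth of the human breast line T47D, with the 80 h post-dosing value used. Dosing spanned eight 1:4 steps down from a 100 uM final top concentration, run in duplicate.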

[2] = ATG_CRE_CIS: Attagene CIS-FACTORIAL HepG2 Assay for human cAMP Responsive Element (CRE) binding protein 3 (AID 2282926); conditions: HepG2 CRE cis-reporter, Attagene multiplexed mRNA; actives raise or lower the signal
In short: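 Assay format: transient reporter transfection of HepG2, 24 h treatment, total RNA isolation with DNase I step. Reporter abundance read by fluorescence after PCR and capillary separation; DMSO-normalised gain or loss fitting.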

[3] = biological target: CCAAT/enhancer-binding protein beta (Homo sapiens) (UniProt P17676); test: ATG_C_EBP_CIS: Attagene CIS-FACTORIAL HepG2 Assay for human CCAAT/Enhancer Binding Protein (C/EBP) beta (AID 2282927); conditions: HepG2 Attagene cis-factorial transcription factor reporter; actives raise or lower the signal
CCAAT/enhancer-binding protein beta (Homo sapiens), sequence (P17676 whole entry, looked up): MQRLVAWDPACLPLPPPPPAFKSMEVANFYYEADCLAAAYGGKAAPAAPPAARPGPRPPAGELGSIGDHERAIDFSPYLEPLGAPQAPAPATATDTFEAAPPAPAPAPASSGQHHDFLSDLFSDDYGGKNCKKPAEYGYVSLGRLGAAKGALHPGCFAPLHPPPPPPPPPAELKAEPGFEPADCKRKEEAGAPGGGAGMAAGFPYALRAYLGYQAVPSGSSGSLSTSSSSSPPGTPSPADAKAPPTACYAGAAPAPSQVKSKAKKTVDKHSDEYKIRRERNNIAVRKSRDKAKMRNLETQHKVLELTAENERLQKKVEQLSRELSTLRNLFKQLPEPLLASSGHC
In short: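 HepG2, transient MRTU transfection, 24 h treatment. RT-PCR plus CE fluorescence; DMSO negative control, bidirectional fit.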

[4] = ATG_CMV_CIS: Attagene CIS-FACTORIAL HepG2 Assay for human CMV (Internal Marker) (AID 2282928); conditions: HepG2 CMV promoter reporter, transcription factor profiling; actives raise or lower the signal;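 also: endpoint acts as a background internal control marker rather than a target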
In short: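 24 h chemical treatment, HepG2 with transient multi-reporter transfection; RNA → oligo(dT) RT → PCR → 6-FAM extension → HpaI digest → CE fluorescence. Bidirectional fit, DMSO negative control.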

[5] = ATG_DR4_LXR_CIS: Attagene CIS-FACTORIAL HepG2 Assay for human Liver X Receptor (LXR), DR4 submotif (AID 2282929); conditions: HepG2 Attagene DR4 cis-reporter, mRNA transcription; actives raise or lower the signal
In short: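 Endogenous factor activity at a DR4 cis-element is read as reporter mRNA in transiently transfected HepG2 cells. Exposure lasts 24 h; transcripts are amplified, fluorescently labelled and sized by capillary electrophoresis, with DMSO as baseline.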

[6] = ATG_AP_1_CIS: Attagene CIS-FACTORIAL HepG2 Assay for human Activator Protein 1 (AP-1) (AID 2282931); conditions: HepG2 Attagene cis-factorial AP-1 reporter mRNA; actives raise or lower the signal
In short: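 Fluorescence of labelled PCR fragments separated by capillary electrophoresis gives reporter mRNA levels. HepG2 with transfected cis-regulated reporter units, 24 h exposure; DMSO serves as baseline for bidirectional curve fits.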

[7] = ATG_AP_2_CIS: Attagene CIS-FACTORIAL HepG2 Assay for human Activator Protein 2 (AP-2) (AID 2282932); conditions: HepG2 AP-2 cis-reporter, Attagene transcription factor profiling; actives raise or lower the signal
In short: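 Read-out: fluorescent reporter mRNA via RT-PCR and capillary electrophoresis, 24 h post-dose in transiently transfected HepG2. Endogenous factors drive cis-promoter reporters; gain or loss of signal fitted bidirectionally against DMSO.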

[8] = ATG_BRE_CIS: Attagene CIS-FACTORIAL HepG2 Assay for human Bone Morphogenetic Protein (BMP) Response Element (BRE) (AID 2282933); conditions: HepG2 BMP response element reporter, Attagene transcription factor profiling; actives raise or lower the signal
In short: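 Endogenous transcription factor activity read in transiently transfected HepG2 cells after 24 h chemical exposure. Bidirectional curve fitting against DMSO; readout is reporter transcript level by RT-PCR with capillary electrophoresis of labelled products.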

[9] = biological target: Retinoic acid receptor alpha (Homo sapiens) (UniProt P10276); test: ATG_DR5_RAR_CIS: Attagene CIS-FACTORIAL HepG2 Assay for human Retinoic Acid Receptor Alpha (RARE), DR5 submotif (AID 2282934); conditions: HepG2 Attagene cis-factorial RARE DR5 reporter, mRNA; actives raise or lower the signal
Retinoic acid receptor alpha (Homo sapiens), sequence (P10276 whole entry, looked up): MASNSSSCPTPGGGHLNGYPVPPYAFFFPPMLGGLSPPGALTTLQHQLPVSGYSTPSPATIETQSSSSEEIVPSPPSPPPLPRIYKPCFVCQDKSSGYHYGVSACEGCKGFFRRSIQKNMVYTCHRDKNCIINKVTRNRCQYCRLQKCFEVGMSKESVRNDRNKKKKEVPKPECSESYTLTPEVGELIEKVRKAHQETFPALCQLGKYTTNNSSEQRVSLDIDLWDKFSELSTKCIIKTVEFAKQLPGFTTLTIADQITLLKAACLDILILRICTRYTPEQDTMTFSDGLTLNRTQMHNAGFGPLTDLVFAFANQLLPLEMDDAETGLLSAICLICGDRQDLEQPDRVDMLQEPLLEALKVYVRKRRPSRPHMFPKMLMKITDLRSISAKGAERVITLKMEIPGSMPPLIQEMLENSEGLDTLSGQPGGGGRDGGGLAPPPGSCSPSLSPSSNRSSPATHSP
In short: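 After 24 h of chemical exposure, transiently transfected HepG2 cells were lysed for total RNA; the DR5-regulated reporter transcript was quantified via RT-PCR and capillary electrophoresis, with activity fitted bidirectionally against DMSO.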

[10] = biological target: Transcription factor E2F1 (Homo sapiens) (UniProt Q01094); test: ATG_E2F_CIS: Attagene CIS-FACTORIAL HepG2 Assay for human E2F Transcription Factor 1 (AID 2282935); conditions: HepG2 Attagene cis-reporter, E2F reporter RNA transcripts; actives raise or lower the signal
Transcription factor E2F1 (Homo sapiens), sequence (Q01094 whole entry, looked up): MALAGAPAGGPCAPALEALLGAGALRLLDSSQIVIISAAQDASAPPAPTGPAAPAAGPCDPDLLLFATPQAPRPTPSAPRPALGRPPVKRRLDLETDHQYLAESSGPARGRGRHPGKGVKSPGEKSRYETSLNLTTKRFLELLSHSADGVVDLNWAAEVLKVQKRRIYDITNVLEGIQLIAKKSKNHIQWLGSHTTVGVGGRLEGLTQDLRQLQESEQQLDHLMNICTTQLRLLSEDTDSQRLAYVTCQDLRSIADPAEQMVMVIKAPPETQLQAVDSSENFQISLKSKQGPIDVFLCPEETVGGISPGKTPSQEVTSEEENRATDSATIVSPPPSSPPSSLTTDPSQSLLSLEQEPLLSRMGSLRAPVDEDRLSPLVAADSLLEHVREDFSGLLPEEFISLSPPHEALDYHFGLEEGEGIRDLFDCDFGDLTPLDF
In short: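 Transient MRTU transfection of HepG2; 24 h compound exposure; RNA → oligo(dT) RT → PCR → FAM label → HpaI cut → CE fluorescence. Gain/loss of signal fit against DMSO.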

[11] = ATG_E_Box_CIS: Attagene CIS-FACTORIAL HepG2 Assay for human Enhancer Box (E-box) (AID 2282936); conditions: HepG2 E-box cis-reporter transcription, actives raise or lower the signal
In short: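 Transiently transfected HepG2, endogenous TF-driven reporters, 24 h dosing. Readout: RT-PCR plus capillary electrophoresis of fluorescent reporter fragments. Gain or loss of signal fitted bidirectionally against DMSO baseline.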

[12] = ATG_M_61_CIS: Attagene CIS-FACTORIAL HepG2 Assay for M61 Transcription Factor (Internal Marker) (AID 2282937); conditions: HepG2 Attagene CIS-FACTORIAL M61 internal marker reporter; actives raise or lower the signal
In short: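 This endpoint serves as an internal background control within a multiplexed HepG2 cis-reporter panel. Cells are exposed for 24 h; reporter mRNA is amplified, fluorescently labelled and sized by capillary electrophoresis, with DMSO as negative control.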

[13] = ATG_EGR_CIS: Attagene CIS-FACTORIAL HepG2 Assay for human Early Growth Response 1 (EGR1) (AID 2282938); conditions: HepG2 Attagene CIS-FACTORIAL EGR reporter mRNA; actives raise or lower the signal
In short: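 HepG2, transient MRTU transfection (cis promoters), 24 h compound. RNA → RT (oligo-dT) → PCR → 6-FAM labelling → HpaI cut → CE fluorescence. Bidirectional fit, DMSO baseline.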

[14] = ATG_M_19_CIS: Attagene CIS-FACTORIAL HepG2 Assay for M19 Transcription Factor (Internal Marker) (AID 2282939); conditions: HepG2 Attagene CIS-FACTORIAL M19 internal marker reporter; actives raise or lower the signal
In short: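 Internal marker readout, fitted in both directions against DMSO, from HepG2 cells carrying transfected cis-element reporter constructs; RT-PCR and capillary electrophoresis of reporter mRNA after 24 h exposure.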

[15] = ATG_ERE_CIS: Attagene CIS-FACTORIAL HepG2 Assay for Estrogen Response Element (ERE) (AID 2282940); conditions: HepG2 ERE cis-reporter, Attagene RNA transcript; actives raise or lower the signal
In short: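 After 24 h compound treatment, RNA from transfected HepG2 cells was reverse-transcribed, reporter cDNA PCR-amplified, FAM-labelled, HpaI-cut and resolved by capillary electrophoresis. ERE-driven cis reporter transcripts reflect endogenous factors; gain or loss scored against DMSO.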

[16] = ATG_Ets_CIS: Attagene CIS-FACTORIAL HepG2 Assay for human Erythroblast Transformation Specific (ETS) (AID 2282941); conditions: HepG2 ETS cis-reporter transcription, actives raise or lower the signal
In short: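 Cis-regulated reporter mRNA induction in HepG2 (transient transfection), 24 h exposure, RT-PCR plus capillary electrophoresis detection; DMSO serves as negative control and baseline.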

[17] = biological target: Hepatocyte nuclear factor 3-beta (Homo sapiens) (UniProt Q9Y261); test: ATG_FoxA2_CIS: Attagene CIS-FACTORIAL HepG2 Assay for human Forkhead box A2 (FOXA2) (AID 2282942); conditions: HepG2 cis-reporter transcription factor activity, 24 h; actives raise or lower the signal
Hepatocyte nuclear factor 3-beta (Homo sapiens), sequence (Q9Y261 whole entry, looked up): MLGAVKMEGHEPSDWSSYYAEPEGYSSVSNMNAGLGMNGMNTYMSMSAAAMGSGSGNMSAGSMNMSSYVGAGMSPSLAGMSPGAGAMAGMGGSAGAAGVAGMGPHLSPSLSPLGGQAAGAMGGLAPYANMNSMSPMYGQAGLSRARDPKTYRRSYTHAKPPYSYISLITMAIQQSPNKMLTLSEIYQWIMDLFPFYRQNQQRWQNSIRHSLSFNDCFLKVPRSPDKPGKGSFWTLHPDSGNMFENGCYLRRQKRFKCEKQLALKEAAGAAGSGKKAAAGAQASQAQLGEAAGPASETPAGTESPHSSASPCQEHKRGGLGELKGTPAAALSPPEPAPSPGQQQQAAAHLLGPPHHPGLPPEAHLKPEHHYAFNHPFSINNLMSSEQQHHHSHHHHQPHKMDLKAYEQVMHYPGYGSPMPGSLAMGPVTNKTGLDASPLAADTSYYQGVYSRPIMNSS
In short: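 Cells: HepG2, transient multiplex reporter transfection. Exposure 24 h. Detection: reporter-specific RT-PCR, fluorescent labelling, restriction digest, capillary electrophoresis. Analysis: bidirectional curve fit, DMSO as negative control.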

[18] = ATG_FoxO_CIS: Attagene CIS-FACTORIAL HepG2 Assay for human Forkhead box O (FoxO) (AID 2282943); conditions: HepG2 Attagene cis-reporter, FoxO element, mRNA; actives raise or lower the signal
In short: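 Transfected HepG2 reporter cells exposed to test chemical for 24 h; reporter RNA measured by reverse transcription, PCR and fluorescent capillary electrophoresis; curves fitted for increases and decreases against DMSO.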

[19] = ATG_GATA_CIS: Attagene CIS-FACTORIAL HepG2 Assay for human GATA Binding Protein (AID 2282944); conditions: HepG2 GATA cis-element reporter, Attagene multiplex mRNA; actives raise or lower the signal
In short: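 Reporter transcripts from a GATA cis-regulated unit, among multiplexed reporters in transfected HepG2 cells, were measured by RT-PCR with capillary electrophoresis after 24 h dosing. Induction or loss scored relative to DMSO.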

Measured: AC50

OC(O)C(F)(F)C(F)(F)F
active: [4] 117 µM | [5] 150 µM | [6] 96 µM
inactive: [1] | [2] | [3] | [7] | [8] | [9] | [10] | [11] | [12] | [13] | [14] | [15] | [16] | [17] | [18] | [19]

NC(=O)C(F)(F)C(F)(F)C(F)(F)F
inactive: [1] | [2] | [3] | [4] | [5] | [6] | [7] | [8] | [9] | [10] | [12] | [13] | [14] | [15] | [16] | [17] | [18] | [19]

CC(C)Nc1ccc(NC(C)C)c2c1C(=O)c1ccccc1C2=O
inactive: [1] | [2] | [3] | [4] | [5] | [6] | [8] | [9] | [11] | [12] | [13] | [14] | [16] | [17] | [18] | [19]

CSc1ccc(Cl)cc1
inactive: [1] | [2] | [3] | [4] | [5] | [6] | [7] | [8] | [9] | [10] | [11] | [12] | [13] | [14] | [15] | [16] | [17] | [18] | [19]

— PubChem BioAssay (EPA / NIEHS)
